Measured values published in PubChem BioAssay AID1159580 (chemical genetic matrix, 2015).
Among all 5,500 compounds or so, about 2,000 (36%) were called active. Roughly 18% stayed inconclusive and do not appear here. No stated cut-off is given here; in the data, active means normalized growth mostly below about 0.91 (no sharp cut-off); inconclusive means no clear call, values can overlap the other calls; inactive means mostly above about 0.92. This is one part of the list.

Experiment: chemical genetic growth profiling, strain panel (AID 1159580);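 further: tested at 20 µM; growth read once vehicle control cultures reached saturation at 30 °C; 1 = growth at the plate median or of vehicle wells; lower values mean less growth of the strain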
Details: S. cerevisiae deletion strains, growth OD

Measured: normalized growth

CC1C/C=C/C=C/C=C/C=C/C(O[C@@H]2O[C@H](C)[C@@H](O)[C@H](N)[C@@H]2O)CC2OC(O)(CC(O)CC3OC3/C=C/C(=O)O1)CC(O)C2C(=O)O (stereo not given in full)
active: locus YBR171W, strain sec66, hits give low values 0.142 | locus YCL061C, strain MRC1, hits give low values 0.802 | locus YCR088W, strain abp1, hits give low values 0.126 | locus YER015W, strain faa2, hits give low values 0.823 | locus YER155C, strain BEM2 (second series), hits give low values 0.711 | locus YGL227W, strain vid30, hits give low values 0.0655 | locus YKR026C, strain gcn3, hits give low values 0.296 | locus YLR357W, strain rsc2, hits give low values 0.427 | locus YMR125W, strain sto1, hits give low values 0.0829 | locus YNL248C, strain rpa49, hits give low values 0.544
inactive: locus YAL021C, strain ccr4, hits give low values 1.02 | locus YAL026C, strain drs2, hits give low values 0.94 | locus YAL030W, strain snc1, hits give low values 1 | locus YBL061C, strain skt5, hits give low values 1 | locus YBR009C, strain hhf1, hits give low values 0.981 | locus YBR023C, strain chs3, hits give low values 0.992 | locus YBR231C, strain swc5, hits give low values 0.981 | locus YBR279W, strain paf1, hits give low values 1 | locus YCL011C, strain gbp2, hits give low values 0.989 | locus YCL016C, strain dcc1, hits give low values 0.993 | locus YCL069W, strain vba3, hits give low values 1.01 | locus YDL005C, strain med2, hits give low values 0.993 | locus YDL040C, strain nat1, hits give low values 0.993 | locus YDR001C, strain nth1, hits give low values 1 | locus YDR069C, strain doa4, hits give low values 0.983 | locus YDR137W, strain rgp1, hits give low values 1.01 | locus YDR159W, strain sac3, hits give low values 0.958 | locus YDR195W, strain ref2 0.945 | locus YDR297W, strain sur2, hits give low values 1 | locus YDR334W, strain swr1, hits give low values 0.999 | locus YDR335W, strain msn5, hits give low values 0.985 | locus YDR392W, strain spt3, hits give low values 0.848 | locus YEL003W, strain gim4, hits give low values 0.991 | locus YEL037C, strain rad23, hits give low values 0.992 | locus YEL061C, strain CIN8 (second series), hits give low values 0.984 | locus YER016W, strain bim1, hits give low values 0.978 | locus YER111C, strain swi4, hits give low values 0.981 | locus YFR010W, strain ubp6, hits give low values 0.982 | locus YGL167C, strain pmr1, hits give low values 0.984 | locus YGL173C, strain kem1, hits give low values 0.997 | locus YGL240W, strain doc1, hits give low values 0.996 | locus YGL253W, strain hxk2, hits give low values 0.973 | locus YHR013C, strain ard1, hits give low values 0.957 | locus YHR027C, strain rpn1, hits give low values 1 | locus YHR030C, strain SLT2, hits give low values 0.972 | locus YHR079C, strain IRE1, hits give low values 0.975 | locus YHR142W, strain chs7, hits give low values 1.02 | locus YJL092W, strain hpr5, hits give low values 0.964 | locus YJL095W, strain BCK1 (second series), hits give low values 1 | locus YJL095W, strain BCK1, hits give low values 1 | locus YJL115W, strain asf1, hits give low values 1 | locus YJL129C, strain trk1, hits give low values 0.949 | locus YJL154C, strain vps35, hits give low values 0.995 | locus YJL164C, strain tpk1, hits give low values 1.01 | locus YJL166W, strain qcr8, hits give low values 0.992 | locus YJL187C, strain SWE1, hits give low values 1 | locus YJR066W, strain TOR1, hits give low values 0.943 | locus YKL160W, strain elf1, hits give low values 1.04 | locus YKR091W, strain srl3, hits give low values 0.999 | locus YLL001W, strain dnm1, hits give low values 0.982 | locus YLL026W, hits give low values 1 | locus YLL041C, strain sdh2, hits give low values 0.998 | locus YLR027C, strain aat2, hits give low values 1 | locus YLR113W, strain HOG1, hits give low values 1.02 | locus YLR221C, strain rsa3, hits give low values 1.02 | locus YLR258W, strain gsy2, hits give low values 0.977 | locus YLR262C, strain YPT6 (second series), hits give low values 1.01 | locus YLR320W, strain mms22, hits give low values 1 | locus YLR342W, strain FKS1, hits give low values 0.994 | locus YLR370C, strain arc18, hits give low values 1.02 | locus YLR384C, strain iki3, hits give low values 0.994 | locus YML120C, strain ndi1, hits give low values 1.01 | locus YMR058W, strain fet3, hits give low values 0.921 | locus YMR129W, hits give low values 0.987 | locus YMR205C, strain PFK2, hits give low values 0.985 | locus YMR231W, strain pep5, hits give low values 0.997 | locus YNL071W, strain lat1, hits give low values 1 | locus YNL183C, strain NPR1, hits give low values 0.956 | locus YNL209W, strain ssb2, hits give low values 0.999 | locus YNL322C, strain KRE1 (second series), hits give low values 1 | locus YNR049C, strain mso1, hits give low values 0.994 | locus YOR001W, strain rrp6, hits give low values 1.01 | locus YOR070C, strain gyp1, hits give low values 0.998 | locus YOR080W, strain dia2, hits give low values 1 | locus YOR083W, strain WHI5, hits give low values 1.03 | locus YOR106W, strain vam3, hits give low values 1.03 | locus YOR231W, strain MKK1, hits give low values 0.963 | locus YOR265W, strain rbl2, hits give low values 0.999 | locus YOR270C, strain vph1, hits give low values 0.948 | locus YOR290C, strain snf2, hits give low values 0.953 | locus YPL051W, strain arl3, hits give low values 1 | locus YPL078C, strain atp4, hits give low values 1.02 | locus YPL106C, strain sse1, hits give low values 1.01 | locus YPL240C, strain hsp82, hits give low values 1 | locus YPL256C, strain CLN2, hits give low values 0.991
